Experimental data: PubChem BioAssay AID540259 (Broad Institute, 2011)
Results with a measured potency or affinity are listed apart. The source made the active and inactive calls.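 The calls were made as follows: active = cell killing, meaning signal decrease, with fitted half-maximal dose at or below ten times the top valid tested dose; inconclusive = poor fit, or flat curve with 30 to 70% signal loss; inactive = the rest.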

Experiment: HeLa cell cytotoxicity, dose response, cytotoxicity control for MITF activator project, CellTiter-Glo luminescence, cherry-pick samples (AID 540259);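 also: 0% = DMSO neutral control and -100% = mitoxantrone positive control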
Details: HeLa viability, CellTiter-Glo ATP luminescence, 24 h; series mostly up to 35 µM; activity change, negative = cytotoxicity: at the top concentration
In the case of `O=C(Cc1ccccn1)c1ccc(Cl)cc1`, the “activity change, negative = cytotoxicity” value was -13.2% (inactive). In the case of `O=C(N/N=C/c1ccccn1)c1c[nH]c2ccccc12`, the “activity change, negative = cytotoxicity” value was 3.24% (inactive). For `Cc1cc(C)c(NN=c2c(=O)c3ccccc3c2=O)c(C)c1`, the “activity change, negative = cytotoxicity” value was 4.61% (inactive). For `c1ccc(CSCc2nc3ccccc3[nH]2)cc1`, the “activity change, negative = cytotoxicity” value was 11.5% (inactive). With `O=C(NC1=NCCS1)c1ccc(Cl)s1` the “activity change, negative = cytotoxicity” value was 3.77% (inactive). For `CCCCc1ccc(Nc2ncnc3nc[nH]c23)cc1`, the “activity change, negative = cytotoxicity” value was 12.9% (inactive). In the case of `O=C(NCc1ccccn1)Nc1ccc(Br)cc1Cl`, the “activity change, negative = cytotoxicity” value was 13.2% (inactive). With `Cc1ccc(CNc2nc(C)cs2)cc1` the “activity change, negative = cytotoxicity” value was -2% (inactive). In the case of `CSCC[C@H](NC(=O)[C@@H]1Cc2ccccc2CN1)C(=O)NC[C@H]1CC[C@H](C(=O)O)CC1`, the “activity change, negative = cytotoxicity” value was 15.4% (inactive). With `CC(=O)c1sc(NC(=O)c2ccccc2F)nc1-c1ccccc1` the “activity change, negative = cytotoxicity” value was 11% (inactive). With `O=C(Nc1ccc(C(F)(F)F)cc1)c1ccccc1` the “activity change, negative = cytotoxicity” value was 9.08% (inactive). For `Cc1ccc(C2=NN(S(C)(=O)=O)C(c3cccs3)C2)cc1` (centres undefined), the “activity change, negative = cytotoxicity” value was -4.21% (inactive). With `O=C(CC1CCCC1)Nc1ccc(Br)cc1` the “activity change, negative = cytotoxicity” value was -3.11% (inactive). In the case of `Cc1ccc(NC(=O)CCCc2ccccc2)nc1`, the “activity change, negative = cytotoxicity” value was 0.518% (inactive).
